Screen size: about 340,000 compounds; about 280 (0.082%) were called active. Rule as the data show it: active = inhibition mostly above about 23% (no sharp cut-off); inactive = mostly below about 18%. For the sample, actives were picked, then their nearest neighbours and some compounds at random.

Drawing on PubChem BioAssay AID504634 (The Scripps Research Institute Molecular Screening Center, 2011), this text covers inhibition for 90 molecules.

For this assay, the target named is 5-hydroxytryptamine receptor 5A (Homo sapiens) (UniProt P47898). The assay is described as follows: HTR5A inverse agonists in luminescence cell assay, primary screen, counter-screen for OPRM1-OPRD1 heterodimer inverse agonist project, full-deck HTS (AID 504634).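 Also: 0% = cells with DMSO and 100% = no-cell wells with DMSO.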 To be noted: HTR5A cell line, inverse agonism, at 9.3 µM, stronger effect = higher value.
5-hydroxytryptamine receptor 5A (Homo sapiens), sequence (P47898 whole entry, looked up): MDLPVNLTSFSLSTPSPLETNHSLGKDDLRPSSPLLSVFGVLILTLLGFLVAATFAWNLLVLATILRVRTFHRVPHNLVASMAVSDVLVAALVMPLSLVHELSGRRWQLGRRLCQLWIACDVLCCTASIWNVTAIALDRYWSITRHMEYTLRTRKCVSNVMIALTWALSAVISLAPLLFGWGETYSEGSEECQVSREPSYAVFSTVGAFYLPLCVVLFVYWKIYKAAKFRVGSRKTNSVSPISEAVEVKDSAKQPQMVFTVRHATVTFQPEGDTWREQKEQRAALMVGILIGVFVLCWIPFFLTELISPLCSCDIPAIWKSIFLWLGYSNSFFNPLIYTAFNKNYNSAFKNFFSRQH
As for `CCCCn1c(N)c(N2CCOCC2)c(=O)n(CC(=O)NCCc2ccccc2)c1=O`, the inhibition (in general, the relative decrease from the control value, in per cent) is -7.42% (inactive).
To `Cc1[nH]c2ccccc2c1C(=O)COC(=O)c1c(-c2ccccc2)noc1C` belongs -12.9% (inactive); to `O=C(NCCC1CCCCN1S(=O)(=O)c1ccccc1)C(=O)NCC1CCCO1` (stereo not given), -11.3% (inactive); to `CCOc1ccc(C(=O)NC(=S)Nc2ccc(N3CCOCC3)c(Cl)c2)cc1[N+](=O)[O-]`, 30.9% (inactive).
`CCC1Nc2ncnc(N3CCN(c4ccccc4)CC3)c2N(Cc2ccc(Cl)cc2)C1=O` (stereo not given): the inhibition is 72% (active).
To `COCc1cc(=O)[nH]c(SC)n1` belongs -5.28% (inactive).
Take `CCNC(=S)N1CCN(S(=O)(=O)c2ccc(Cl)s2)CC1`: the inhibition is 2.35% (inactive).
For `COC(=O)N1CN(C(=O)OC)CN(C(=O)OC)C1`, the inhibition was -11.4% (inactive).
Then `NC(=O)c1cc(S(=O)(=O)NCCCc2ccco2)cs1`, with 1.79% (inactive).
For `Cc1ccccc1-c1n[nH]c(=S)n1/N=C/c1ccc(-c2ccccc2Br)o1`, the inhibition was 4.19% (inactive).
To `C=CCn1c(SCC(=O)NC(=O)Cc2ccccc2)nc2ccccc2c1=O` belongs 4.86% (inactive); to `CCOc1cc(S(=O)(=O)NCc2ccc3c(c2)OCO3)ccc1F`, 18.6% (inactive); to `CCCCCCCC1(C)NC(=O)N(CC(=O)Nc2cc(C)on2)C1=O` (stereo not given), -14.9% (inactive).
For `CCCC(=O)N1CCN(c2nnc(-c3ccc(C)cc3)c3ccccc23)CC1`, the inhibition was -8.96% (inactive).
For the molecule `COc1ccc(N(CC(=O)NC2CCCCC2)S(=O)(=O)c2c(C)[nH]c(=O)[nH]c2=O)cc1`, the inhibition was 1.68% (inactive).
To `C=CCNC(=O)C1CC=CCC1C(=O)O` (stereo not given) belongs 19.4% (inactive); to `Cc1cccc(N2CC(C)Cn3c2nc2c3c(=O)n(CC(=O)OCc3ccccc3)c(=O)n2C)c1` (stereo not given), -8.01% (inactive).
With `CC(NC(=O)CNC(=O)Cc1cccc2ccccc12)c1ccc(S(N)(=O)=O)cc1` (stereo not given), the inhibition was 2.43% (inactive).
`CCOc1ccc(NC(=O)CC(Cc2ccc(Cl)cc2)C(=O)O)cc1` (stereo not given): the inhibition was 11.4% (inactive).
To `Cc1cccc(NC(=O)N2CCCCCC2)c1C` belongs -15.6% (inactive); to `COc1cccc(COC(=O)C2CCN(S(=O)(=O)c3cccs3)CC2)c1OC`, -12.6% (inactive); to `Cc1nnc(SCC(=O)N(C(C)C)C(C)C)nc1C`, 7.98% (inactive).
As for `O=C(CSc1nnc(Nc2ccccc2F)s1)NC1CCCC1`, the inhibition is -11.3% (inactive).
Consider `O=C(NCc1ccc(F)cc1)C1CCC(CNc2c(N3CCOCC3)c(=O)c2=O)CC1` (stereo not given), for which the inhibition is 4.62% (inactive).
Turning to `CC(C)(C)c1ccc(S(=O)(=O)N2CCN(C(=O)c3ccc4c(c3)C(=O)N(Cc3ccncc3)C4=O)CC2)cc1`, the inhibition was 5.4% (inactive).
For the molecule `O=C(O)c1ccc(NS(=O)(=O)c2cccc3nsnc23)cc1`, the inhibition is -11.7% (inactive).
As to `O=C(COc1ccccc1F)NNC(=O)c1ccc(N2CCCCC2)c([N+](=O)[O-])c1`, the inhibition is 7.26% (inactive).
On to `COc1ccc(-c2nnc(SC(=O)N3c4ccccc4Sc4ccccc43)o2)cc1`, for which the inhibition was -1.76% (inactive).
To `CC[n+]1cc(C)ccc1/C=C/c1ccc(N(C)C)cc1` belongs 9.17% (inactive); to `CCN(c1ccccc1)S(=O)(=O)c1ccc2[nH]c(=O)[nH]c2c1`, 4.19% (inactive).
On to `COc1ccccc1CN(C)C(=O)C1(c2ccc(Cl)cc2)CC1`, for which the inhibition was 21.3% (inactive).
Take `OCCN1CCN(CCO)C1=S`: the inhibition is 12.7% (inactive).
With `COc1ccc(C#Cc2c(-c3ccc(OC)cc3)oc3ccc(-c4ccc5c(c4)OCO5)cc23)cc1`, the inhibition was 5.51% (inactive).
`Cc1c(CNCCc2ccccc2)c(C(=O)O)c(C)n1-c1ccccc1`: the inhibition was 10.6% (inactive).
In the case of `COC(=O)c1ccc(Sc2ccc(F)cc2)c(N)c1`, the inhibition was -3.93% (inactive).
With `CN(CCO)S(=O)(=O)c1ccc2c(c1)C(=O)c1cc(S(=O)(=O)N(C)CCO)ccc1-2`, the inhibition was -0.05% (inactive).
As for `CN(CCc1ccccc1)C(=O)c1cccc(NC(=O)Cc2ccc([N+](=O)[O-])cc2)c1`, the inhibition was -40.2% (inactive).
For `Cc1sc2ncn(CC(=O)NCCCC(=O)N3CCN(c4ccccc4F)CC3)c(=O)c2c1C`, the inhibition was 1.47% (inactive).
Take `O=C(NC(=S)Nc1cc(C(F)(F)F)ccc1N1CCOCC1)c1ccc(-c2cccc(Cl)c2)o1`: the inhibition is 12.2% (inactive).
Turning to `CCCCN1CC(COc2ccccc2)Oc2cccc(F)c2S1(=O)=O` (stereo not given), the inhibition was -4.35% (inactive).
To `CC(=O)c1ccc(N2CCN(C(=O)c3ccc(Cl)c(S(=O)(=O)NC4CC4)c3)CC2)c(F)c1` belongs -4.11% (inactive); to `CCn1c(SCC(=O)N(C)C2CCS(=O)(=O)C2)nnc1-c1cccs1` (stereo not given), -22.6% (inactive); to `COCCCNS(=O)(=O)c1cccc(S(=O)(=O)c2cccc(S(=O)(=O)NCCCOC)c2)c1`, -5.56% (inactive).
To `CSCCC(NC(=O)COc1ccccc1)C(=O)OCC(=O)c1cc2ccccc2o1` (stereo not given) belongs 33.3% (active).
Consider `Cc1c(CCC(=O)N[C@@H](CC(C)C)C(=O)O)c(=O)oc2c(C)c3oc4c(c3cc12)CCCC4`, for which the inhibition was 3.6% (inactive).
Consider `COc1cc(NC(=O)c2ccc(CNc3c(N4CCCC4)c(=O)c3=O)cc2)cc(OC)c1OC`, for which the inhibition was -11.7% (inactive).
For the molecule `Cn1c(N)c(C(=O)COC(=O)c2cnc(Cl)c(Cl)c2)c(=O)n(C)c1=O`, the inhibition was 13.4% (inactive).
Then `COc1ccc2oc(C(=O)N(CC(C)C)C3CCS(=O)(=O)C3)c(C)c2c1` (stereo not given), with 5.04% (inactive).
Turning to `CSCCC(NC(=O)COc1ccccc1)C(=O)OCc1ccc(Cl)cc1` (stereo not given), the inhibition is -5.68% (inactive).
On to `O=c1[nH]n2c(=O)c3c([nH]c2c1N=Nc1ccccc1)CCC3`, for which the inhibition is 17% (inactive).
Then `COc1cc(C)nc(N2CCCC(C(=O)NCC(C)C)C2)n1` (stereo not given), with -13.9% (inactive); and `Nc1nonc1-n1nnc(C(=O)N/N=C/c2cc(Br)ccc2O)c1CSC1=NCCS1`, with -4.39% (inactive); and `Cc1noc(C)c1COc1cccc(C(=O)Nc2cccnc2)c1`, with 22.3% (active).
To `CC(NC(=O)c1cccc2ccccc12)c1ccc2c(c1)CCCC2` (stereo not given) belongs -1.12% (inactive); to `NS(=O)(=O)c1ccc(CCNC(=O)c2ccc(Cl)c(S(=O)(=O)N3CCCCCC3)c2)cc1`, -7.96% (inactive); to `COn1c(=O)c(=O)n(OC)c2ccccc21`, 13.4% (inactive).
To `CC(=O)N(O)CCCCCNC(=O)CCC(=O)N(O)CCCCCNC(=O)CCC(=O)N(O)CCCCCNC(=O)CCC(=O)O` belongs 2.24% (inactive); to `CN(C)c1ccc(/C=C/C(=O)c2ccc(C(C)(C)C)cc2)cc1[N+](=O)[O-]`, -5.83% (inactive).
As to `CCOc1ncccc1C(=O)N(CC)CC(=O)Nc1ccc(NC(C)=O)cc1`, the inhibition was -12.8% (inactive).
Take `CCc1nccn1CCC(=O)N1CCCC(N2CCN(c3ccccc3F)CC2)C1` (stereo not given): the inhibition was 5.46% (inactive).
Take `CCc1ccc(CCC(=O)Nc2ccc(S(N)(=O)=O)cc2)o1`: the inhibition is -4.51% (inactive).
For the molecule `N#Cc1ccc(C2=CC(=O)C[C@H](c3ccc(Cl)cc3)C2)cc1`, the inhibition was -10.1% (inactive).
Then `CC(C)Cn1cnc2c1c(=O)n(CC(O)c1ccccc1)c(=O)n2CC(C)C` (stereo not given), with -27.9% (inactive); and `O=C(O)c1ccccc1NC(=S)NC(NC(=O)c1ccccc1[N+](=O)[O-])C(Cl)(Cl)Cl` (stereo not given), with -0.92% (inactive).
Regarding `CC(=O)CCS(=O)(=O)c1ccc(C)c(C)c1`, the inhibition is 6.1% (inactive).
`NS(=O)(=O)c1ccc(CCNC(=O)c2nc(CS(=O)(=O)c3ccc(Cl)cc3)no2)cc1`: the inhibition was -12.4% (inactive).
To `CC(C)COc1ccc(C(=O)NNC(=O)CCC(=O)c2cccs2)cc1` belongs 8.1% (inactive); to `O=C(NCc1ccncc1)C1CCN(C(=O)c2cccc(Cl)c2)CC1`, -13.3% (inactive); to `O=C1CC(C(=O)O)NC(=S)N1` (stereo not given), -5.32% (inactive).
Regarding `CC(OC(=O)c1ccccc1NCCO)C(=O)Nc1ccnn1C(C)C` (stereo not given), the inhibition was -11.8% (inactive).
Then `Cc1ccc(OCCC(=O)Nc2ccc(S(=O)(=O)Nc3nccs3)cc2)cc1`, with -6.52% (inactive); and `CCn1c(=O)n(CC)c2cc(N3CCCC3)c(NC(=O)c3ccccc3Br)cc21`, with 10.1% (inactive).
On to `COc1ccc(NS(=O)(=O)c2cc(NC(=O)c3ccc(S(=O)(=O)N(C)C)cc3)ccc2N2CCOCC2)cc1`, for which the inhibition is 8.03% (inactive).
For the molecule `O=c1ccc2c(-c3ccccc3S(=O)(=O)O)c3ccc(O)c(O)c3oc-2c1O`, the inhibition was 24.5% (active).
To `CC/C(=C\c1ccc(Cl)cc1)c1ccncc1` belongs -7.07% (inactive).
Then `CC1(c2ccc3ccccc3c2)NC(=O)N(CC(N)=O)C1=O` (stereo not given), with 1.06% (inactive); and `Nc1scc(-c2ccncc2)c1Cl`, with 4.78% (inactive).
For the molecule `CCCCCc1c(C)nc(N2CCN(Cc3ccc4c(c3)OCO4)CC2)[nH]c1=O`, the inhibition was -8.1% (inactive).
Then `CCc1ccc(OCC(=O)N(Cc2ccccc2)C2CCS(=O)(=O)C2)cc1` (stereo not given), with 9.5% (inactive); and `COc1ccc(N2CC(C)Cn3c2nc2c3c(=O)n(Cc3ccccc3F)c(=O)n2C)c(OC)c1` (stereo not given), with 6.23% (inactive).
To `CCC1CCCCN1CCCNC(=O)c1cc2c(Cl)nc3ccccc3c2s1` (stereo not given) belongs 5.42% (inactive); to `Cc1ccc(C(=O)NCC(=O)NC2CC2)cc1`, 4.21% (inactive).
Turning to `CC(C)(C)n1nnnc1C(c1ccccc1F)N1CCN(C(=O)c2ccco2)CC1` (stereo not given), the inhibition was -20.1% (inactive).
Turning to `COCCn1c(SCC(=O)Nc2ccc3c(c2)CCC3)nc2ccccc2c1=O`, the inhibition was 4.39% (inactive).
For `CCOC(=O)N1CCC(NC(=O)C(NS(=O)(=O)c2ccc3c(c2)CCN3C(=O)CC)C(C)C)CC1` (stereo not given), the inhibition is -32.3% (inactive).
Then `CCCCNC(=O)C1CCC(=O)N1CCc1ccccc1` (stereo not given), with 4.38% (inactive); and `Cc1cc(-c2nc(C)c(-c3nnc(SCC(=O)Nc4ccccc4)n3C)s2)no1`, with 0.1% (inactive).
With `COc1ccc(/C=N/OCc2ccccc2C#N)c(OC)c1`, the inhibition is -3.2% (inactive).
Regarding `CC(C)OC(=O)Cn1nc(C(F)(F)F)c2c1CCCC2`, the inhibition is -22% (inactive).
Then `CN(C(=O)CSc1nnc(Nc2ccccc2)s1)C1CCS(=O)(=O)C1` (stereo not given), with 16.5% (inactive).
